Test results taken from the supplement of paper PMC11732987, “Enantioselective OTUD7B fragment discovery through chemoproteomics screening and high-throughput optimisation” (Communications Chemistry, 2025).

Experiments:
Experiment in all cases: log2 ratio of Biotin-Ahx-Ub-VS probe labelling (fragment/DMSO); higher = less target engagement (more negative = stronger competition), active = hit call of the paper (q ≤ 0.05, log2 ratio ≤ -1)
Conditions in all cases: compound concentration: 200 uM; treatment time: 3 h
USP42 = molecular target: T1, USP42 (UniProt Q9H9J4)
T1 sequence (whole entry): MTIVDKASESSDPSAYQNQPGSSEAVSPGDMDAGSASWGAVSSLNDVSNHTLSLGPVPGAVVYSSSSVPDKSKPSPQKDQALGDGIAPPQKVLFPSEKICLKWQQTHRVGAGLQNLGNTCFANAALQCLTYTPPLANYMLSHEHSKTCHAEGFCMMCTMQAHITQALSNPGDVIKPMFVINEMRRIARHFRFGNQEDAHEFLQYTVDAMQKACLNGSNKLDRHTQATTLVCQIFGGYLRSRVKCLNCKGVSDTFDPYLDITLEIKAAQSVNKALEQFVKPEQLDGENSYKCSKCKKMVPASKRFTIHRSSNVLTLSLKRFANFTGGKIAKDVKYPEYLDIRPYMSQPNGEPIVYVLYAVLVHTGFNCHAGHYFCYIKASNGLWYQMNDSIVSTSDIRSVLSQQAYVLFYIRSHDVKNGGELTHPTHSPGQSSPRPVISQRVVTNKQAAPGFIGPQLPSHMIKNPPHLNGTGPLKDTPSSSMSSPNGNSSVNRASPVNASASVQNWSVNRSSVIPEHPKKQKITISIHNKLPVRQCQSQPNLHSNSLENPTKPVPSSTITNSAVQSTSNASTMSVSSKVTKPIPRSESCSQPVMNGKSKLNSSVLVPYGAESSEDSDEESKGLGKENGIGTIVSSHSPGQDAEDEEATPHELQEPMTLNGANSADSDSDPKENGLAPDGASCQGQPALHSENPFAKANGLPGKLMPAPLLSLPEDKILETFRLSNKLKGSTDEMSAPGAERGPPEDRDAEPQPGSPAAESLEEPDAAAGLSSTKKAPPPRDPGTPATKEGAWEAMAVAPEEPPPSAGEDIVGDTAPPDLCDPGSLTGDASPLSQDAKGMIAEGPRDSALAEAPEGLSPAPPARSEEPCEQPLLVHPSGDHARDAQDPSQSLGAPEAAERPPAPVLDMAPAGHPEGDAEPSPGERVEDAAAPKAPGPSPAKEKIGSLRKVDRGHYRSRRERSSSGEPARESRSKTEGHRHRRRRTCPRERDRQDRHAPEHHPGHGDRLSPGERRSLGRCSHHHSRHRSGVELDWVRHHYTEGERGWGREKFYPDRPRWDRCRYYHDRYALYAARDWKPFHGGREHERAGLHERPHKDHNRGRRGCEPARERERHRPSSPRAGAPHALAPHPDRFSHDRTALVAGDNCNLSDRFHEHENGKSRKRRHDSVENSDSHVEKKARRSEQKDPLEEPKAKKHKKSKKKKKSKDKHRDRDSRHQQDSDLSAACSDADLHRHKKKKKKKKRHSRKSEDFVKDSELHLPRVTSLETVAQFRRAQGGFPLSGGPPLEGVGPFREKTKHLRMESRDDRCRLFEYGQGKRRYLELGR
Summary of the method: (§1)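 In triplicate, 495 µg of HEK293T lysate per sample was incubated with fragment at 200 µM or vehicle for 3 h. Biotin-Ahx-Ub-VS was then added to 0.5 µM final for 1 h, and labelled DUBs were captured with NeutrAvidin, digested with LysC and trypsin, and measured by diaPASEF LC-MS/MS. Data are average log2 fragment/vehicle ratios by unpaired t-test from global-median-normalised Spectronaut label-free quantities, restricted to proteins with ≥2 unique peptides.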

USP46 = USP46 (UniProt P62068)
USP46, sequence (P62068 whole entry): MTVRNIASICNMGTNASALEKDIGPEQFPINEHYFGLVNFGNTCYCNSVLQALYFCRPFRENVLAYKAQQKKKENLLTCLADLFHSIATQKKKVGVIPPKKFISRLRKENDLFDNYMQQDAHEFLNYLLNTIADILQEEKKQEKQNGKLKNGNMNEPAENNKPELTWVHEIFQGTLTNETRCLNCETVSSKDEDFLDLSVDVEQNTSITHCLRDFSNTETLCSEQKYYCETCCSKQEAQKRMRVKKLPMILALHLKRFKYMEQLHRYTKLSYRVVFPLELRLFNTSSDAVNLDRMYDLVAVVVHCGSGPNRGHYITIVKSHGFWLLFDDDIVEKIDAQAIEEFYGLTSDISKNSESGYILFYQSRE
Summary of the method: as §1

USP47 = molecular target: T2, USP47 (UniProt Q96K76)
T2 sequence (whole entry): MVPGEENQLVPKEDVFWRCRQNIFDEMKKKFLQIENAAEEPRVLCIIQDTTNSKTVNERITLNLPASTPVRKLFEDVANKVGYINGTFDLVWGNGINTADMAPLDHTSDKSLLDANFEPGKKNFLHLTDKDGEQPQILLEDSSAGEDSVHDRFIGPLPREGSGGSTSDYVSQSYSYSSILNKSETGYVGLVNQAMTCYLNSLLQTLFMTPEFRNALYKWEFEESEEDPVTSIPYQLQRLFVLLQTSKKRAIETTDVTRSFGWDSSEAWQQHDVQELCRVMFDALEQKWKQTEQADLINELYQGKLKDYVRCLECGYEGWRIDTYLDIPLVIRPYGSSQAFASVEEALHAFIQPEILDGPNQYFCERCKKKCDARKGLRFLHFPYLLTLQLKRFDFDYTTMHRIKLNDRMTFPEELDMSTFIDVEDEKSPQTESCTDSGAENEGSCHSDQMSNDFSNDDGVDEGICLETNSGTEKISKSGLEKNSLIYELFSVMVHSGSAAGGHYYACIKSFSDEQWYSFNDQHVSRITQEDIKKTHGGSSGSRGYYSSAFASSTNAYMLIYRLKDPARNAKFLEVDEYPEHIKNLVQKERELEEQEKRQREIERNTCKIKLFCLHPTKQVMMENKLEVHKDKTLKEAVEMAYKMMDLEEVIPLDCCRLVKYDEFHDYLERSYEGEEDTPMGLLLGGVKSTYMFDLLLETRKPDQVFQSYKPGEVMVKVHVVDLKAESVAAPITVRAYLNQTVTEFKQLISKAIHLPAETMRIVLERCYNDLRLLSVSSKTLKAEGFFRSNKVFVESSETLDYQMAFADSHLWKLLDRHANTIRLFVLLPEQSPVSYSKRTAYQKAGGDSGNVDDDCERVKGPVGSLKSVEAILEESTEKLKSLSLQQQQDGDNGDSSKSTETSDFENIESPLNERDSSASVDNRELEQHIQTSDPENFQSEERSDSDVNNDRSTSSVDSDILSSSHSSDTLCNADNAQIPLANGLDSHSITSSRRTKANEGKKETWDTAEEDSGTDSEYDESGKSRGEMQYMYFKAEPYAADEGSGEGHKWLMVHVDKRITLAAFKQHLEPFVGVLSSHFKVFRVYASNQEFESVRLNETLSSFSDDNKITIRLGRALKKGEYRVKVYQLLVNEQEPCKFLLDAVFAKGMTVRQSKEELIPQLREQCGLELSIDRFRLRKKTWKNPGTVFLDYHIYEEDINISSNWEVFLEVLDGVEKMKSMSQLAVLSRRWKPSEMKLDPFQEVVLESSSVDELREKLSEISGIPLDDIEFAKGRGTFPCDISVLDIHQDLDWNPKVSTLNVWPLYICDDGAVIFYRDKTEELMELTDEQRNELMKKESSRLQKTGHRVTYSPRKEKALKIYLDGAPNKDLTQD
Summary of the method: as §1

USP48 = molecular target: T3, USP48 (UniProt Q86UV5)
T3 sequence (whole entry): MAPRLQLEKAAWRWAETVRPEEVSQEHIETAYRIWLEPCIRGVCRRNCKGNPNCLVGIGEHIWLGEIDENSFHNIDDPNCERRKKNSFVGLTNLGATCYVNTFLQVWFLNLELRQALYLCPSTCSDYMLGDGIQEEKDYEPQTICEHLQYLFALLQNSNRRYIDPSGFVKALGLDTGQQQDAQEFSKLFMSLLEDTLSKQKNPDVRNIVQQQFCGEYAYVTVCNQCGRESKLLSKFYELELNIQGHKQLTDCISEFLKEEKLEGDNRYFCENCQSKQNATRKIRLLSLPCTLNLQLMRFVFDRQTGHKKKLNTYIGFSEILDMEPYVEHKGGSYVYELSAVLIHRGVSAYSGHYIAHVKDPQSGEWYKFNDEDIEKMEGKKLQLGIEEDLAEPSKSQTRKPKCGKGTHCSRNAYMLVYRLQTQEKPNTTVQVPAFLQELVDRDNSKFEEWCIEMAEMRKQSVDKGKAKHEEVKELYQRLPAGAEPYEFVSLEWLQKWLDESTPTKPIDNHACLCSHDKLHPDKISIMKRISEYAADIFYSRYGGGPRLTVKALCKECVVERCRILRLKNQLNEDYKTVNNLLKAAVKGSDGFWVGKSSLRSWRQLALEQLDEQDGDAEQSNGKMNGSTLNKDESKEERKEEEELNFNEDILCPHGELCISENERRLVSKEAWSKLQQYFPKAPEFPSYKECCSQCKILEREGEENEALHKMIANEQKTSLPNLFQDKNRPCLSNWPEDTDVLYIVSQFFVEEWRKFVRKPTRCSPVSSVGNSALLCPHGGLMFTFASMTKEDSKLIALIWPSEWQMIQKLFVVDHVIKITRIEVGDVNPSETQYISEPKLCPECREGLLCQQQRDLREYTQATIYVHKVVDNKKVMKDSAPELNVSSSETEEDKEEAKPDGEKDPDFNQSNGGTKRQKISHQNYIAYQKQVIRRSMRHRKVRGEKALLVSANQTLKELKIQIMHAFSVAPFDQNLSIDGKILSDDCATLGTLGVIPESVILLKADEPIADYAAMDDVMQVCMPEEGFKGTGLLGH
Summary of the method: as §1

USP5 = molecular target: T4, USP5 (UniProt P45974)
T4 sequence (whole entry): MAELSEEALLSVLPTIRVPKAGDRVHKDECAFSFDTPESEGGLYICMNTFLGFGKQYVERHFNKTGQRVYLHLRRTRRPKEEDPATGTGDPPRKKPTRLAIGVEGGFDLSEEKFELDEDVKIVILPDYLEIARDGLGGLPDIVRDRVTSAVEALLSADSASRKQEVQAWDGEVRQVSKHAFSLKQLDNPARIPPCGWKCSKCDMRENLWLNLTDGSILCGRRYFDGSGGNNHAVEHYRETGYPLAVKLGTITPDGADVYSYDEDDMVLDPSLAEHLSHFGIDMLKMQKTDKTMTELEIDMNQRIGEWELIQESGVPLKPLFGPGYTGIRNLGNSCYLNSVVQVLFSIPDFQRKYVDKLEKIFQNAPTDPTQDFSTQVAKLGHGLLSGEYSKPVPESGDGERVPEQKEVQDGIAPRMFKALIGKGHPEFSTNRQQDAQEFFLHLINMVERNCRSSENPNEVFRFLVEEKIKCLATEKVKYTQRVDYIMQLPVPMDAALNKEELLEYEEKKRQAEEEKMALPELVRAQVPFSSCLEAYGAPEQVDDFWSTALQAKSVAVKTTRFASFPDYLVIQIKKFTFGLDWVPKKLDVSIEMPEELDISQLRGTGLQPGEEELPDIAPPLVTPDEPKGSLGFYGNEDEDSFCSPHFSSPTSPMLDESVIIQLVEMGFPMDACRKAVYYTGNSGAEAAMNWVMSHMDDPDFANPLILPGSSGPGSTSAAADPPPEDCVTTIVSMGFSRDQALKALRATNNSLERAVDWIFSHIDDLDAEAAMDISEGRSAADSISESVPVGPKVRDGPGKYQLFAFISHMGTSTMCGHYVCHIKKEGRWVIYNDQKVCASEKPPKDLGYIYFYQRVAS
Summary of the method: as §1

USP54 = USP54 (UniProt Q70EL1)
USP54, sequence (Q70EL1 whole entry): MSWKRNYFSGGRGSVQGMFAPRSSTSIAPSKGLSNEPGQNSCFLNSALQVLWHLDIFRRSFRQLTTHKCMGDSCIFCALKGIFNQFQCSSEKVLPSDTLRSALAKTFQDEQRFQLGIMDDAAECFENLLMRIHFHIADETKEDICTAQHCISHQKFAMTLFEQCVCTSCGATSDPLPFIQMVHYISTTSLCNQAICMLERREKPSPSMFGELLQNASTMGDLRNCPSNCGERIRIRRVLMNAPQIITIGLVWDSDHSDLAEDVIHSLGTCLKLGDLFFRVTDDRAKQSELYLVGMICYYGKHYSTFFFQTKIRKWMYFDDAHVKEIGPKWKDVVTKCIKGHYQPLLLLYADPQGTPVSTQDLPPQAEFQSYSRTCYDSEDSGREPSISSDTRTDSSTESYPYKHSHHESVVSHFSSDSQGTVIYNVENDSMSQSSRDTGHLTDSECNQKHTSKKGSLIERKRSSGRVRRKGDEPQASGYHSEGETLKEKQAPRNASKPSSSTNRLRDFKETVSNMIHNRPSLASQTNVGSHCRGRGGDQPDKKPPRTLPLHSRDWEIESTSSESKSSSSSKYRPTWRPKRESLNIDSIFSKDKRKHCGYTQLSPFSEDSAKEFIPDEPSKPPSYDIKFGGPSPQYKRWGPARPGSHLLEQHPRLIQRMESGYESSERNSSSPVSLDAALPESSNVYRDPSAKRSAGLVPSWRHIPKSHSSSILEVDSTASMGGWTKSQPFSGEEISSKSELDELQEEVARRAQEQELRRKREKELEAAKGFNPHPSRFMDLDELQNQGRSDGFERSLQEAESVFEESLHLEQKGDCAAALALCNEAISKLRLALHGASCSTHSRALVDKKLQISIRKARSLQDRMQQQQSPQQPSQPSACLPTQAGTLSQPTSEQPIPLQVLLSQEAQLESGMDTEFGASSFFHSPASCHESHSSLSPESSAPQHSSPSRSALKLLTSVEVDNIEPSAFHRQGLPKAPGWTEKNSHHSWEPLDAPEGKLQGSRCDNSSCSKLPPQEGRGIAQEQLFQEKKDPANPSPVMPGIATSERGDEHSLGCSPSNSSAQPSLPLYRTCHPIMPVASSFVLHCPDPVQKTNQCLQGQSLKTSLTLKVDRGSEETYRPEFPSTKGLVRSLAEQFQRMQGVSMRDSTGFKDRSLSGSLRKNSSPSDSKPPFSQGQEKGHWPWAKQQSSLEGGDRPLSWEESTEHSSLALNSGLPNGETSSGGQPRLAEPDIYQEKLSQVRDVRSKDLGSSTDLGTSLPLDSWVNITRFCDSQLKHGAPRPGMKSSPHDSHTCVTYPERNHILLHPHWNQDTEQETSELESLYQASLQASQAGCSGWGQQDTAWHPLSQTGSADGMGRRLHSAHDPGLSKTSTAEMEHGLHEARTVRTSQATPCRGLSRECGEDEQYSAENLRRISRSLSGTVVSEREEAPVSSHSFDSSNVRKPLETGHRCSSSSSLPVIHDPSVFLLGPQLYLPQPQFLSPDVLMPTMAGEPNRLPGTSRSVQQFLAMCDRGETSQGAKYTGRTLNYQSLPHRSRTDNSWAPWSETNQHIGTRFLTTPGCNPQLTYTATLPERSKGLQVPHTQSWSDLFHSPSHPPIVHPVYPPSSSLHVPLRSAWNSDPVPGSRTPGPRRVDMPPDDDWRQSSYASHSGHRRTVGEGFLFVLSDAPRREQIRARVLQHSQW
Summary of the method: as §1

USP7 = USP7 (UniProt Q93009)
USP7, sequence (Q93009 whole entry, looked up): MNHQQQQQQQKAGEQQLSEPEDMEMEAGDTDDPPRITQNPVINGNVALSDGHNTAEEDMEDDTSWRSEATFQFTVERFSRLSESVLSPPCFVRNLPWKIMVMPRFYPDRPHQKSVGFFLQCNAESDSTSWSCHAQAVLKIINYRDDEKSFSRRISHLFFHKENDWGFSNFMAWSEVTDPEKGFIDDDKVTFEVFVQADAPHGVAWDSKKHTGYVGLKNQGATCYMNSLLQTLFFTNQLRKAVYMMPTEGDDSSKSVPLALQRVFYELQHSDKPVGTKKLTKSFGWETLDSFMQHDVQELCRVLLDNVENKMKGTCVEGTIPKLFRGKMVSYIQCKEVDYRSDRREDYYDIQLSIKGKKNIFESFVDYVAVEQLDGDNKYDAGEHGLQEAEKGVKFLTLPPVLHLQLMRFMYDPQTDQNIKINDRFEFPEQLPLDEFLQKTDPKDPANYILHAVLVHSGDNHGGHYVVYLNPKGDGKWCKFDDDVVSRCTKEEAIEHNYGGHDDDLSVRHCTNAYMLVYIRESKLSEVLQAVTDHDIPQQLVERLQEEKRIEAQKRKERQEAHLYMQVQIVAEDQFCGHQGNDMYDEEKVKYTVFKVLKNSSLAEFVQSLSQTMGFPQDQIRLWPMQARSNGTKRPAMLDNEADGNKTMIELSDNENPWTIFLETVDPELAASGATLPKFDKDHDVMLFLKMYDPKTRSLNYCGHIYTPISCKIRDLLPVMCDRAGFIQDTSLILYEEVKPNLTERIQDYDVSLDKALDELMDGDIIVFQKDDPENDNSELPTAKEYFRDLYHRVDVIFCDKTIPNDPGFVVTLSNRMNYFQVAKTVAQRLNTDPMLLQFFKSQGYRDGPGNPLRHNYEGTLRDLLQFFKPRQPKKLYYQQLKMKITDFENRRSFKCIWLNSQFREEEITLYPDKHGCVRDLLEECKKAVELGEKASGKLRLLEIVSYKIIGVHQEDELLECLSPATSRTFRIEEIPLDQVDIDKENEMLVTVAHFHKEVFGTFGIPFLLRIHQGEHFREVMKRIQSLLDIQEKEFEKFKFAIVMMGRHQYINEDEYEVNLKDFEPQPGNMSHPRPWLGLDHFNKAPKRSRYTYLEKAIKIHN
Summary of the method: as §1

USP8 = molecular target: T5, USP8 (UniProt P40818)
T5 sequence (whole entry): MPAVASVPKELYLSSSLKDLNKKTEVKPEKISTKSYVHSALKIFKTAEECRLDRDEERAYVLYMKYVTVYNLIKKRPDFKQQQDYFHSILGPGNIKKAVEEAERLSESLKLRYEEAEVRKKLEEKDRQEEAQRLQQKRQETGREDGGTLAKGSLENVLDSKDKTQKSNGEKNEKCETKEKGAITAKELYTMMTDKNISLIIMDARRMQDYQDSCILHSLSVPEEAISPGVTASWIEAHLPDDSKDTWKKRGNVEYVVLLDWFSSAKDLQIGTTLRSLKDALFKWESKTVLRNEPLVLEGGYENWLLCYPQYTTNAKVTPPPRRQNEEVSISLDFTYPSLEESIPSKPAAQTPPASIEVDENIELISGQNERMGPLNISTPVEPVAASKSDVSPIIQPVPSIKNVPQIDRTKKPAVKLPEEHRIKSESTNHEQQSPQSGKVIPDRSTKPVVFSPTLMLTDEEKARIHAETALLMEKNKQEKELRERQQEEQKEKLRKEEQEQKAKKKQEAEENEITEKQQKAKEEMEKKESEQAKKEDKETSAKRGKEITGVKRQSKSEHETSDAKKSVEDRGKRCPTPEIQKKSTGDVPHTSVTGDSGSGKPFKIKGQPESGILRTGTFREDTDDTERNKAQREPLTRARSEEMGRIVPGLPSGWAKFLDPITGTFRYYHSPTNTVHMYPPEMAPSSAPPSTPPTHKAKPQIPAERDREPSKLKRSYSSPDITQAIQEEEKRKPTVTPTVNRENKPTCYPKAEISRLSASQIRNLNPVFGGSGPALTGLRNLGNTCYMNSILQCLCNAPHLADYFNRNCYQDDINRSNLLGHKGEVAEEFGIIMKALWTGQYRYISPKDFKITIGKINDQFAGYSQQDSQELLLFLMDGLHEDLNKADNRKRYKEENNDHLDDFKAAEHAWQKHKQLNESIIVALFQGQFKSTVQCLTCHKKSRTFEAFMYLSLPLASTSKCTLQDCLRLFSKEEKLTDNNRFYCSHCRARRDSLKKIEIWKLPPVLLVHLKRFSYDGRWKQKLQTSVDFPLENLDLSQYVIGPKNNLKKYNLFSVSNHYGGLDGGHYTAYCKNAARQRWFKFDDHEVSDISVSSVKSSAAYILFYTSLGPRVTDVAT
Summary of the method: as §1

Measured: log2 ratio of Biotin-Ahx-Ub-VS probe labelling

Cc1ccc(C)c(NC(=O)CCl)c1
inactive: USP42 0.248 | USP46 -0.456 | USP47 -0.823 | USP48 -0.558 | USP5 -0.353 | USP54 -0.00643 | USP7 -0.537 | USP8 -0.263
